Experimental data published in PubChem BioAssay.
Calls of active or inactive are those of the source.

Columns and labels:
[1] = target: Albumin (Bos taurus) (UniProt P02769); experiment: compounds binding labelled BSA control protein – biochemical, small-molecule microarray, Alexa647 label, 635/667 nm fluorescence, artefact control for SMM control protein annotation, profiling panel (AID 1118); settings: BSA-A647 binding, fluorescence 635 nm, higher = more signal;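 note: score merges 667 nm emission intensity and signal-to-noise per printed compound spot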
Albumin (Bos taurus), sequence (P02769 whole entry, looked up): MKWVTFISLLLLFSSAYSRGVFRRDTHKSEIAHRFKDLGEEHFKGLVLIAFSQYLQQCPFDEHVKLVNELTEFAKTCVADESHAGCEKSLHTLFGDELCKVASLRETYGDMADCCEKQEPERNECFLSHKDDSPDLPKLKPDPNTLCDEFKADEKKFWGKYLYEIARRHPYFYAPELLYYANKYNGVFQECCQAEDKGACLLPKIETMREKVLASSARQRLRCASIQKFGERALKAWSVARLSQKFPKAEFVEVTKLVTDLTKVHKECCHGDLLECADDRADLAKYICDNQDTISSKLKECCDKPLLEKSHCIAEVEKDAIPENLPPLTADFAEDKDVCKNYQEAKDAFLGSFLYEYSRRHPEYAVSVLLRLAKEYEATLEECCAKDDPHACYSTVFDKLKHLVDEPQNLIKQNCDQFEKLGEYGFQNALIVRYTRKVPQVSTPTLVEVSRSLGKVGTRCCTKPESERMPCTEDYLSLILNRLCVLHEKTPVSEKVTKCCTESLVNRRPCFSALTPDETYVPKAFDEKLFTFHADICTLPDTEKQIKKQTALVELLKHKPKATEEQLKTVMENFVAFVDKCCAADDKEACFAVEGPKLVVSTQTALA

[2] = probe aXIP binding to arrayed compounds – biochemical, NeuroSMM set, 635/667 nm fluorescence, primary screen (AID 1119); settings: small-molecule microarray, higher = more signal, called active from +8 up or from −8 down;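 note: probe is the protein aXip251-270 applied at 1 µg/mL to compound-printed slides; binding of probe to printed compounds measured as 667 nm fluorescence plus signal to noise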
[3] = probe aNOTCH3 binding on compound microarray – biochemical, small-molecule microarray, 635/667 nm fluorescence, primary screen (AID 1120); settings: higher = more signal;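 note: probe is a biotin-tagged antibody raised against NOTCH3 rather than NOTCH3 protein; score merges spot fluorescence near 667 nm with spot signal to noise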
[4] = probe aNOTCH2 binding on compound microarray – biochemical, small-molecule microarray, 635/667 nm fluorescence, primary screen (AID 1121); settings: higher = more signal;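 note: score merges feature fluorescence read at 667 nm with its signal to noise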
[5] = target: Carbonic anhydrase 2 (Homo sapiens) (UniProt P00918); experiment: compounds binding carbonic anhydrase 2 – biochemical, small-molecule microarray, Alexa647-labelled CAII, profiling panel (AID 1122); settings: CAII-A647 binding fluorescence, higher = more signal
[6] = COS7 lysate on small-molecule microarray, probe aHis, 635 nm (AID 1123); settings: COS7 cell lysate, fluorescence, higher = more signal;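 note: z-score combines 667nm fluorescence intensity with signal-to-noise per printed compound spot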
[7] = probe aLAP1 signal on lysate-treated microarray – cell lysate, small-molecule microarray, COS7 lysate, primary screen (AID 1124); settings: probe aLAP1, fluorescence, higher = more signal;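 note: lysate comes from COS7 cells expressing LAP1 and is applied at 0.3 µg/mL; score merges spot fluorescence near 667 nm with signal-to-noise over triplicate slides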
[8] = tested on: Sam68 (KHDRBS1); experiment: compounds binding KHDRBS1 protein – biochemical, small-molecule microarray, 635 nm fluorescence, primary screen (AID 1125); settings: higher = more signal;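 note: score merges 667 nm channel intensity with signal to noise over triplicate slides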
[9] = tested on: Chordin-like protein 2 (CHRDL2); experiment: compounds binding chordin-like 2 – biochemical, small-molecule microarray, 635 nm fluorescence, primary screen (AID 1126); settings: fluorescence 635 nm, higher = more signal;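 note: printed compound slides probed with Chrdl2 protein at 4 µg/mL for 1 h at 4 C; score merges 667 nm emission intensity with signal to noise over three replicate slides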
[10] = target: Concanavalin-A (Canavalia ensiformis) (UniProt P02866); experiment: compounds binding concanavalin A lectin – biochemical, small-molecule microarray, Alexa647 label, 635 nm, artefact control for SMM control protein annotation, primary screen (AID 1127); settings: ConA-A647 binding fluorescence, higher = more signal;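 note: z combines 667 nm emission intensity with signal-to-noise across three replicate slides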
Concanavalin-A (Canavalia ensiformis), sequence (P02866 whole entry, looked up): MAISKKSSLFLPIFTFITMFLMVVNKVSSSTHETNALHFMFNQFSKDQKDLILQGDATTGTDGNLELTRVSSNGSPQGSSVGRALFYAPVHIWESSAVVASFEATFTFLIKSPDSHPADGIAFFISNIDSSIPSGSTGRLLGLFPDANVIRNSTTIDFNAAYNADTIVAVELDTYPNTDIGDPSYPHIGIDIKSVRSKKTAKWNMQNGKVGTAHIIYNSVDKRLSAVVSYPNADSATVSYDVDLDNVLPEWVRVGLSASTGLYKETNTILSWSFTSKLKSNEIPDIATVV

[11] = compounds binding Alexa647 anti-His antibody – biochemical, small-molecule microarray, 635 nm fluorescence, artefact control for SMM control protein annotation, primary screen (AID 1128); settings: higher = more signal;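 note: score merges feature fluorescence with signal-to-noise for each printed compound spot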
[12] = tested on: Human papillomavirus type 1a E7 protein (residues 1-88); experiment: HPV1a E7 small-molecule binders, primary screen, biochemical, small-molecule microarray, residues 1-88, 635 nm (AID 1129); settings: small-molecule microarray binding, fluorescence 635 nm; higher = more signal
[13] = target: Focal adhesion kinase 1 (Homo sapiens) (UniProt Q05397); experiment: PTK2 protein binding on printed compound slides – biochemical, small-molecule microarray, 635/667 nm fluorescence, BSA, DTT, primary screen (AID 1130); settings: 635 nm fluorescence, higher = more signal;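 note: composite of spot emission at 667 nm and signal to noise over triplicate slides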
Focal adhesion kinase 1 (Homo sapiens), sequence (Q05397 whole entry, looked up): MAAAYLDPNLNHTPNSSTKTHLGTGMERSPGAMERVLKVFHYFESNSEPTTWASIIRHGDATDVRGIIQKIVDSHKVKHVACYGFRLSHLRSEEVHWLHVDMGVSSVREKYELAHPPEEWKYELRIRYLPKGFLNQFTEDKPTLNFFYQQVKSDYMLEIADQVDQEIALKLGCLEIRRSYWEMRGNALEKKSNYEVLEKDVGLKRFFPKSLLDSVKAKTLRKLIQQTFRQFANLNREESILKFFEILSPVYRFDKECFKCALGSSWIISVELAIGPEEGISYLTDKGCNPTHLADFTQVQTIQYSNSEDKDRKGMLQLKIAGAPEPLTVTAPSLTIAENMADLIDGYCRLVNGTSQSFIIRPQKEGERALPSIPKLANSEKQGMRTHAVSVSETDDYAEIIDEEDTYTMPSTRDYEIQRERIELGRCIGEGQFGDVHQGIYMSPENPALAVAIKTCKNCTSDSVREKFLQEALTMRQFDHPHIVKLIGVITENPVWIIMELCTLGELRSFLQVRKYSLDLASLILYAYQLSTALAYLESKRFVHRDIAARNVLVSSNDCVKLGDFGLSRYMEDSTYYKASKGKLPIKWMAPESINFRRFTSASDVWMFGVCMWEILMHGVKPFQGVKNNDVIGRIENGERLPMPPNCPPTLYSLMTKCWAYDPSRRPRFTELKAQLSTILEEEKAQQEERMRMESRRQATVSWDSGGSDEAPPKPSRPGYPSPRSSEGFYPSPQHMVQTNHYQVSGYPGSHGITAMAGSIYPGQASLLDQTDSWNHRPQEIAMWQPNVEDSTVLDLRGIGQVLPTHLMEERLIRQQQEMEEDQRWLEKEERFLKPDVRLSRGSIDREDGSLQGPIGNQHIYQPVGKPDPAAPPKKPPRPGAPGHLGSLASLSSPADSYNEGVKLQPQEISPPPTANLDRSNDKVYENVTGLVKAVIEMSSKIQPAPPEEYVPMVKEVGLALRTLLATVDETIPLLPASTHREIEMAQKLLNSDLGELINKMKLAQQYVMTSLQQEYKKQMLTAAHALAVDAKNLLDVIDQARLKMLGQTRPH

[14] = tested on: Fibrinogen (Alexa647-labelled); experiment: Alexa647-fibrinogen binding to printed small molecules – biochemical, small-molecule microarray, 635/667 nm fluorescence, artefact control for SMM control-protein annotation, profiling panel (AID 1131); settings: fibrinogen-A647 binding fluorescence, higher = more signal;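 note: z-score merges 667 nm fluorescence with per-spot signal-to-noise over triplicate slides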
[15] = target: Follistatin (Homo sapiens) (UniProt P19883); experiment: FST protein binding to printed compounds – biochemical, small-molecule microarray, 635/667 nm fluorescence, primary screen (AID 1132); settings: 635 nm fluorescence, higher = more signal
Follistatin (Homo sapiens), sequence (P19883 whole entry, looked up): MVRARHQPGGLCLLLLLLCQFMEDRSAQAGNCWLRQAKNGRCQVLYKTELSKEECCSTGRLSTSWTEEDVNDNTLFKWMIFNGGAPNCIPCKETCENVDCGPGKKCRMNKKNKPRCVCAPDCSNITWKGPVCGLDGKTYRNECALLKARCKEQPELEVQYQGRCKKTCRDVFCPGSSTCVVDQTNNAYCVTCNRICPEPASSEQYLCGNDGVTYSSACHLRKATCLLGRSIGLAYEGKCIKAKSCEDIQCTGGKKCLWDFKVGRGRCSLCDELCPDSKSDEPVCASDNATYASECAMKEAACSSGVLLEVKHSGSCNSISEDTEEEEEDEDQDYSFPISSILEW

[16] = target: Fibroblast growth factor 2 (Homo sapiens) (UniProt P09038); experiment: basic fibroblast growth factor binding to printed compounds – biochemical, small-molecule microarray, 635/667 nm fluorescence, primary screen (AID 1133); settings: FGF2, fluorescence 635/667, higher = more signal
Fibroblast growth factor 2 (Homo sapiens), sequence (P09038 whole entry, looked up): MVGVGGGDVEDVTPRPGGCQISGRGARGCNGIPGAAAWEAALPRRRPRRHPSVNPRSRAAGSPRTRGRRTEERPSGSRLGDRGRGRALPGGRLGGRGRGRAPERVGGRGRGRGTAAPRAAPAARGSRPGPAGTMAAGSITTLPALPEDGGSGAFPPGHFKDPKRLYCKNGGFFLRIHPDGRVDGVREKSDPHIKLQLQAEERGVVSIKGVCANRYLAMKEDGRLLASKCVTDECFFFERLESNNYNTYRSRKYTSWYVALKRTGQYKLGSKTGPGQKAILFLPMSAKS

[17] = JC-1 mitochondrial potential readout, lung cancer cells – cell-based, A549, JC-1 fluorescence, basal, 24 h, 100 nL, profiling panel (AID 1138); settings: higher = more signal;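 note: A549 lung adenocarcinoma cells under basal conditions with no added stimulus; test concentration not given here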
[18] = tested on: Lefty1; experiment: Lefty1 protein binding to printed compounds – biochemical, small-molecule microarray, 635/667 nm fluorescence, primary screen (AID 1139); settings: fluorescence 635/667, higher = more signal
[19] = tested on: wheat germ agglutinin (Triticum aestivum), Alexa647-labelled; experiment: Alexa647-WGA lectin binding to printed small molecules – biochemical, small-molecule microarray, 635/667 nm fluorescence, artefact control for SMM control-protein annotation, profiling panel (AID 1140); settings: WGA-A647 binding, 635 nm fluorescence, higher = more signal;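 note: score merges 667 nm feature emission with signal to noise over triplicate slides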
[20] = target: Luciferin 4-monooxygenase (Photinus pyralis) (UniProt P08659); experiment: inhibition of purified Photinus pyralis luciferase – biochemical, luminescence, purified enzyme, 2006 set, primary screen (AID 1141); settings: purified firefly luciferase, SteadyGlo luminescence, 30 min; higher = more signal, called active from +8 up or from −8 down;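 note: cell-free assay with purified firefly luciferase at 100 ng per well in PBS; test concentration not given here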
Luciferin 4-monooxygenase (Photinus pyralis), sequence (P08659 whole entry, looked up): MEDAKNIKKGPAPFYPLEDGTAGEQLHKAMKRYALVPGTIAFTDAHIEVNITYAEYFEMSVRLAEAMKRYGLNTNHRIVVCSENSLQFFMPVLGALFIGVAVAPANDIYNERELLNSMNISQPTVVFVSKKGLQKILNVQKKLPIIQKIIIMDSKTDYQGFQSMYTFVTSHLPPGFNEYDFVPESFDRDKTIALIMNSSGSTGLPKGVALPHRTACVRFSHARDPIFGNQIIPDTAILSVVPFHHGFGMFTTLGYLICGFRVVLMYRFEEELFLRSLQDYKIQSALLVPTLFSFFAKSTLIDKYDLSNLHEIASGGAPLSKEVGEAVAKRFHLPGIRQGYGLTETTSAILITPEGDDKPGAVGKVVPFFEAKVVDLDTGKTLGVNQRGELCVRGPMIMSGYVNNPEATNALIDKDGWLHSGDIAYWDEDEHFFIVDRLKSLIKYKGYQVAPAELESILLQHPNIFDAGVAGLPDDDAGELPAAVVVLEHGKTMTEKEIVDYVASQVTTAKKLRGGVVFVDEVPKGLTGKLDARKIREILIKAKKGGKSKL

| Compound | composite z-score [1] | composite Z-score [2] | composite z-score [3] | composite z-score [4] | composite z-score [5] | composite z-score [6] | composite z-score [7] | composite z-score [8] | composite z-score [9] | composite z-score [10] | composite z-score [11] | composite z-score [12] | composite z-score [13] | composite z-score [14] | composite z-score [15] | composite z-score [16] | z-score [17] | composite z-score [18] | composite z-score [19] | z-score [20] |
| --- | --- | --- | --- | --- | --- | --- | --- | --- | --- | --- | --- | --- | --- | --- | --- | --- | --- | --- | --- | --- |
| CC(C)(C)OC(=O)CC[C@@]1(C(=O)N2CCOCC2)N=C(c2ccc(OCCCO)cc2)O[C@@H]1c1ccccc1N=[N+]=[N-] | 0.899 | 0.817 (inactive) | 0.336 | -0.0463 | 0.74 | 3.35 | 1.51 | 1.3 | -0.16 | 1.14 | 3.1 | 1.29 | 0.288 | 1.01 | 1.36 | 1.22 | 1.9 | 0.885 | 0.987 | -10.6 (active) |
| C=CCN1C(=O)[C@]2(Cc3ccccc31)N=C(c1ccc(OCCCO)cc1)O[C@@H]2c1ccccc1 | -0.171 | 2.13 (inactive) | 0.0562 | 0.121 | 0.253 | 2.37 | 0.339 | 0.965 | 0.569 | 1.08 | 0.599 | 1.22 | 0.436 | 0.585 | 1.36 | 1.65 | 0.188 | 0.366 | 0.322 | -1.39 (inactive) |
| C=C[C@@H](C)[C@@H](OC(=O)Nc1ccc(OC)cc1)c1ccc(O)c2ccccc12 | 0.199 | 0.725 (inactive) | -0.155 | -0.183 | 0.283 | 0.516 | -0.0028 | 0.349 | 0.897 | 0.323 | 0.305 | 0.52 | -0.209 | 0.521 | 1.16 | 1.22 | -1.38 | 0.676 | 0.449 | -5.76 (inactive) |
| Cc1ccc(N2C(=O)c3ccccc3[C@@H](C(=O)NC(C)C)[C@@H]2c2ccc(CO)cc2)nc1 | -0.106 | -0.0969 (inactive) | -0.272 | -0.152 | 0.743 | 0.971 | 0.618 | -0.721 | -0.0432 | -0.0441 | 0.621 | 0.708 | -0.291 | -0.756 | 0.931 | 1.55 | -1.05 | -0.362 | 0.692 | 1.25 (inactive) |
| Cc1ccc(N2C(=O)c3ccccc3[C@](C)(C(=O)NCCN3CCOCC3)[C@@H]2c2ccc(CO)cc2)nc1 | -0.657 | -0.559 (inactive) | -0.279 | -0.14 | 0.494 | -0.0207 | 0.0322 | -1.39 | -0.494 | -0.828 | 0.267 | -1.74 | -1.16 | -1.02 | -0.419 | -0.833 | -0.807 | -1.26 | -1.32 | 0.952 (inactive) |
| COC(=O)[C@@]1(Cc2ccccc2)[C@H]2c3cc(C(=O)N(C)C)n(Cc4cc(F)c(F)c(F)c4)c3C[C@H]2CN1C(=O)c1ccccc1 | 1.04 | -0.389 (inactive) | 0.692 | 0.289 | 0.656 | 2.8 | 0.525 | 1.32 | -0.801 | 0.953 | 2.19 | 1.22 | 0.692 | 0.832 | 0.83 | -0.311 | -0.322 | -0.807 | 0.418 | 1.78 (inactive) |
| COCCCNC(=O)[C@@]1(Cc2ccccc2I)c2ccccc2C(=O)N(Cc2ccccc2)[C@H]1c1ccc(CO)cc1 | -1.09 | -0.0662 (inactive) | -0.265 | -0.162 | 0.574 | 0.817 | -0.665 | 0.337 | -1.47 | -1.3 | 0.536 | -0.726 | -0.548 | -1.03 | -1.6 | -1.21 | 1.28 | -1.94 | -1.27 | -0.751 (inactive) |
| COCCOC(=O)N1C(=O)[C@@]2(c3ccccc31)[C@H](c1ccc(O)cc1)N1[C@H](c3ccccc3)[C@H](c3ccccc3)OC(=O)[C@H]1[C@@H]2C(N)=O | 0.436 | 0.313 (inactive) | -0.27 | -0.114 | 0.711 | 0.531 | -0.0821 | -0.764 | -1.04 | 0.035 | -0.445 | -0.218 | -0.046 | -1.35 | -0.601 | -0.239 | 0.181 | -0.0341 | -0.0601 | -0.144 (inactive) |
| O[C@@H](Cc1ccccc1)[C@@H](/C=C/c1ccccc1)NCc1ccccc1Br | -0.786 | -0.577 (inactive) | -0.358 | -0.192 | -0.53 | 0.0935 | -0.329 | -0.815 | -0.77 | -1.05 | -0.538 | -0.85 | -0.716 | -0.354 | -1.19 | -1.14 | 0.772 | -1.64 | 0.217 | 0.284 (inactive) |
| O=C1O[C@@H](c2ccccc2)[C@@H](c2ccccc2)N2[C@@H](c3ccc(O)cc3)[C@]3(C(=O)Nc4ccc(C#CCCO)cc43)[C@@H](C(=O)O)[C@H]12 | 0.323 | 0.674 (inactive) | 1.05 | 0.734 | 0.653 | 2.34 | 0.734 | 0.872 | 0.434 | 1.03 | 2.29 | 0.18 | 0.894 | 0.925 | 1.2 | -0.196 | 0.889 | -0.22 | 1.34 | -1.18 (inactive) |
